Assay outcomes from PubChem.
KLF5 inhibitor – KLF5 expression inhibitors, primary screen, DLD-1 cells, luminescence; DLD-1 KLF5 promoter-luciferase reporter; inhibition, % at 5 µM; 290,000 compounds, 0.23% hits;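 active means inhibition above a per-plate limit of that plate's mean compound inhibition plus 3 SD, cut at about 60% in these data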;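 further: 0% = DMSO wells and 100% = LY294002 at 200 µM; higher means less KLF5 promoter-driven luciferase light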
Jurkat NFkB inh – inhibitors of induced NF-kB luciferase reporter, primary screen, TCR NF-kB activation inhibitor project, cell-based, luminescence, uHTS. Jurkat, PMA/ionomycin-induced NF-kB luciferase reporter. inhibition, % at 4 µM. 330,000 compounds, 0.53% hits. AID 435003, 2010; in the data active means inhibition above about 50%
697 NFkB inh – inhibitors of PMA/ionomycin-induced NF-kB reporter, 697 cells, primary screen, B-cell NF-kB inhibitor project, cell-based, luminescence, uHTS | 697 B-cell NF-kB luciferase reporter, 16 h | inhibition, % at 4 µM | 330,000 compounds, 0.33% hits | AID 435022, 2010; in the data active means inhibition above about 35%
TMEM16A act – TMEM16A chloride channel activators or potentiators, primary screen, cell-based, HTS; Anoctamin-1 (Mus musculus), Q8BHY3; HEK293 TMEM16A/YFP-H148Q/I152L, iodide quench fluorescence; hits give low values; B-score at 10 µM; 340,000 compounds, 0.3% hits;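 active means fluorescence-ratio B-score plate-corrected deviation score at least 3 library SD below zero, with starting fluorescence score within 5 deviations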;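 further: channel opened by trigger with iodide after compound preincubation; score built on the fluorescence ratio of max minus min over baseline; more negative score means more quench and so TMEM16A activation or potentiation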
Target sequence (Q8BHY3 whole entry, looked up): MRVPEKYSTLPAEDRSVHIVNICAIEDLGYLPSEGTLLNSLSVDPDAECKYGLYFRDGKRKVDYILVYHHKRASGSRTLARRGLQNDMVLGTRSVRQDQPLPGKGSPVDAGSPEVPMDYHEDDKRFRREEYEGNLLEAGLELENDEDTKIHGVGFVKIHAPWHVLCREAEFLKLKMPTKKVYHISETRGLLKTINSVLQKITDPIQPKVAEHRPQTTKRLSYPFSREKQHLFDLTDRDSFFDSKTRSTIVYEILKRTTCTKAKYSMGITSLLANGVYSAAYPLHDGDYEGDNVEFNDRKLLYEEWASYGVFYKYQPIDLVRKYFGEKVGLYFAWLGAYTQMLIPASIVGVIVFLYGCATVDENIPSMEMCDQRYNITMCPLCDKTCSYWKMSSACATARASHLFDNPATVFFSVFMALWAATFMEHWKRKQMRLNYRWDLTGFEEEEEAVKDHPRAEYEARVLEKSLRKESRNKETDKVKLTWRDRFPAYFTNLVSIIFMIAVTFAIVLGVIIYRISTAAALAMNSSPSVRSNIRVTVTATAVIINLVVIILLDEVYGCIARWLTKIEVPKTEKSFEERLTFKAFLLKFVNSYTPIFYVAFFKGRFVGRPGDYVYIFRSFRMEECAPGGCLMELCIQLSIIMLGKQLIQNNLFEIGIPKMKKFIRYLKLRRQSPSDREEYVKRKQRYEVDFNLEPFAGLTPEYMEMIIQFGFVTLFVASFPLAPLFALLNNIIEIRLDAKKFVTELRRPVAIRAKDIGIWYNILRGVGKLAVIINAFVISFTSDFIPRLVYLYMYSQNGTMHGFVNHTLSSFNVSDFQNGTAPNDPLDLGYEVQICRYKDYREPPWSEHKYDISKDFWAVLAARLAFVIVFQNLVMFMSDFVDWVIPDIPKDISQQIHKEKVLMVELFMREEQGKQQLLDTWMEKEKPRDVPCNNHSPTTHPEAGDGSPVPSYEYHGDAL
TMEM16A inh – TMEM16A chloride channel inhibitors, primary screen, cell-based, HTS. Anoctamin-1 (Mus musculus), Q8BHY3. HEK293 TMEM16A/YFP iodide influx fluorescence, ionomycin. normalized B-score (activity score, 25-100; higher = stronger inhibition) at 10 µM. 310,000 compounds, 1.2% hits;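 active means ratio plate-corrected score three or more library SD toward inhibition, starting fluorescence score within five deviations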;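 further: score derived from kinetic fluorescence span divided by baseline fluorescence per well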
aSyn 5UTR inh – MLPCN primary screen, SNCA 5' untranslated region; alpha-synuclein 5'UTR reporter, inhibitor activity; inhibition, % (tested at 7.5 µM); 300,000 compounds, 0.82% hits; in the data active means inhibition above about 60%;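 further: H4 neuroglioblastoma cells stably carrying SNCA 5'UTR luciferase fusion; 0% = DMSO wells and 100% = positive control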
Jurkat NFkB conf – PMA/ionomycin-induced NF-kB reporter inhibitors, Jurkat retest, confirmation, T-cell NF-kB inhibitor project, cell-based, luminescence, single concentration | Jurkat NF-kB luciferase, 16 h | 2,700 compounds, 27% hits | inhibition, % at 4 µM | shares compounds with Jurkat NFkB inh | AID 435020, 2010;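 active means inhibition reaching about 45% at 4 µM in either replicate, limit read from the data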;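 further: plate controls were PMA/ionomycin stimulated DMSO wells for no effect and unstimulated DMSO wells for full effect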
* = called active by the depositor; i = inactive; ? = inconclusive; nt = no result given. The list is not random: actives were taken first. Their share in the collection is about 2.5%.

SMILES	KLF5 inhibitor	Jurkat NFkB inh	697 NFkB inh	TMEM16A act	TMEM16A inh	aSyn 5UTR inh	Jurkat NFkB conf
Cc1ccc(NC(=S)NNC(=S)Nc2ccc(C)cc2C)cc1	-22	66*	-7	i	i	113*	-18
CCc1ccc(NC(=O)Cn2nnc(C(=O)NCc3cccs3)c2N)cc1	-4	5	9	i	i	1	nt
CCOC(=O)c1c2c(n(-c3ccc(OC)cc3)c1C)C(=O)C(=O)c1ccccc1-2	nt	nt	nt	i	nt	nt	nt
COc1ccc(S(=O)(=O)N2c3cc(C)ccc3OCC2C(C)(C)C)cc1 (stereo unspecified)	-32	51*	-50	i	i	36	17
COc1ccc2[nH]c3c(c2c1)CCNC3C1CC=C(C)CC1 (stereo unspecified)	-12	58*	16	i	i	29	-17
COc1ccccc1NC(CC(=O)c1ccccc1)C(=O)OCC(=O)c1ccc(F)cc1 (stereo unspecified)	-25	-173	-168	i	i	-235	-41
CC1(c2ccc(OC(F)F)cc2)NC(=O)N(CC(=O)NC2CCCC2)C1=O (stereo unspecified)	nt	-1	12	i	nt	nt	nt
CCNC(=S)N1CCN(c2nc(-c3ccc(F)cc3)cs2)CC1	-4	17	20	i	i	-38	nt
Cc1ccccc1-c1nnc(SCc2ccccc2F)o1	-79	-153	-188	i	i	-149	-74
CCOc1ccc(S(=O)(=O)NCc2ccccn2)cc1NC(=O)c1ccccc1	nt	53*	-26	i	i	37	46*
Cc1cc(C)nc(/N=C(\N)Nc2ccc(OCc3ccccc3)cc2)n1	-87	51*	-53	-7.8*	100*	12	32
Cc1nn(C)c(C)c1N1C(=O)c2cccc3c(N)ccc(c23)C1=O	-44	nt	nt	i	i	nt	nt
Cc1nc(NC2=NCN(CCCN3CCOCC3)CN2)nc2c(C)cccc12	-16	64*	-38	i	i	nt	-2
NC(=O)c1ccc(-c2noc(-c3ccccc3F)n2)cc1	nt	-139	-182	i	nt	nt	nt
N#CC1=C(N)Oc2cc3c(cc2C1c1ccc(Cl)cc1)OCO3 (stereo unspecified)	-21	17	4	i	i	9	nt
Nc1cc2c(cc1Cl)-c1ccc([N+](=O)[O-])cc1C2=NO	nt	nt	nt	i	nt	nt	nt
CN1CCN(C(c2ccccn2)c2cc(Cl)c3cccnc3c2O)CC1 (stereo unspecified)	8	0	-11	i	i	-16	nt
COc1ccccc1-n1cnc2cc(NCc3cccs3)ccc21	26	51*	-83	i	i	?	19
COc1ccc(S(=O)(=O)NCCOc2cccc3cccnc23)cc1OC	-48	10	0	i	nt	3	nt
CCN1/C(=C/c2ccc3cc(C)ccc3[n+]2CC)Sc2ccc3sccc3c21	nt	92*	-13	i	i	131*	64*
O=c1nc2onnc2c(C=NO)[nH]1	nt	nt	nt	i	nt	nt	nt
O=C1/C(=C\c2c(NCCOCCO)nc3ccccn3c2=O)SC(=S)N1Cc1ccco1	-13	-4	-2	i	i	-8	nt
CCOC(=O)c1nnn(-c2nonc2N)c1CN1CCCCCC1	19	12	17	i	i	-11	nt
Cc1ccc(O)c(NC(=O)c2cc(-c3ccccc3)on2)c1	-137	86*	-25	i	i	-254	38
CCOC(=O)c1cc(-c2c(Cl)cccc2Cl)no1	-2	-20	-31	i	i	-20	nt
SMILES	KLF5 inhibitor	Jurkat NFkB inh	697 NFkB inh	TMEM16A act	TMEM16A inh	aSyn 5UTR inh	Jurkat NFkB conf
CN(C)CCCn1cnc2c(c1=N)C(c1ccccc1)c1ccc3ccccc3c1O2 (stereo unspecified)	-10	87*	2	i	i	90*	24
COc1ccc([N+](=O)[O-])cc1Nc1c2ccccc2nc2ccccc12	66*	59*	-37	i	i	77*	41
O=C(c1c(Cl)nc2sccn12)N1CCN(c2cccc(Cl)c2)CC1	53	61*	-4	i	i	34	47
CCC1CCC2(CC1)NC(CO)(CO)CO2 (stereo unspecified)	-5	-8	14	i	i	16	nt
COc1ccccc1-c1ccc(SCC(=O)N2CCOCC2)nn1	-12	-7	25	i	i	4	nt
O=C(/C=C\Nc1ccccn1)c1ccccc1	-82	-106	-249	i	i	49	nt
COC(=O)c1cc(C(=O)N2CCN(c3ncccn3)CC2)cc([N+](=O)[O-])c1	-8	9	5	i	i	15	nt
CC1CCCN(c2ncnc3c2cnn3-c2ccc(Cl)cc2)C1 (stereo unspecified)	nt	60*	-8	i	i	98*	87*
CCCCn1nc(C(=O)N(CC(C)C)c2c(N)n(CCCC)c(=O)[nH]c2=O)c2ccccc2c1=O	nt	8	-10	i	nt	nt	nt
Cc1cc(NC(=O)COC(=O)c2cnccn2)ccc1Br	nt	8	10	i	nt	nt	nt
Cc1cccc(C(=O)Nc2scc(-c3ccc(Br)cc3)c2C(=O)O)c1	nt	2	-11	i	i	-13	nt
O=C(N/N=C\c1cccc(Cl)c1)c1n[nH]c2c1CCCC2	-90	-152	-192	i	i	-152	-63
CC(C)N(Cc1ccccc1)C(=O)COC(=O)c1cc(S(=O)(=O)N(C)C)ccc1N1CCCC1	nt	6	1	i	nt	nt	nt
COC(=O)CNC(=O)CN(c1ccc(OC)cc1OC)S(=O)(=O)c1ccccc1	nt	0	14	i	nt	nt	nt
CCC1CCCCN1CCCNC(=O)C1CCN(Cc2nc(-c3ccc(Cl)cc3)oc2C)CC1 (stereo unspecified)	-35	56*	7	i	i	13	-5
CC1CCN(c2ccc([N+](=O)[O-])cc2C(=O)O)CC1	-38	-5	1	i	i	21	nt
